This is a sample that favours compounds with a hit; in the whole collection about 21% have one here.
Shiga toxin inh = A qHTS for Small Molecule Inhibitors of Shiga Toxin | Vero cells, Shiga toxin protein synthesis inhibition reporter | inhibition, % at 38.7 µM | 9.2% of 290,000 active | AID 2315, 2010; in the data active = inhibition mostly above about 28%, no sharp cut-off; inactive = mostly below about 43%; also: 0% is about no effect
HCV inh = qHTS Assay for Inhibitors of Hepatitis C Virus (HCV); Huh7.5.1 HCVcc-Cre infection, luciferase reporter, 44 h; Potency, µM (series often up to 41.8 µM), for the others: at the top dose activity change, negative = inhibition, usual class: inhibitors; 3.4% of 340,000 active; also: potency is read from the fitted curve at half-maximal effect; % is scaled to controls: 0 for no effect and ±100 for the full control effect
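Cells (1,000/well) were plated 4 h before compound, then infected with HCVcc-Cre virus (~0.5 moi). After 44 h further culture, infection was read as luciferase luminescence following a 15 min substrate incubation at room temperature.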
Pf growth 96h = Primary qHTS for delayed death inhibitors of the malarial parasite plastid, 96 hour incubation; P. falciparum luciferase reporter growth, 96 h; Potency, µM (titrated, usually from 28.7 µM), for the others: top-dose activity change, negative = inhibition, usual class: inhibitors; 6.9% of 320,000 active; also: potency is read from the fitted curve at half-maximal effect; % is scaled to controls: 0 for no effect and ±100 for the full control effect
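Readout is luminescence from an integrated firefly luciferase in P. falciparum. Red cells, 2% hematocrit and 0.05% parasitemia final, were cultured with compound through two parasite generations (96 hours) at 37 C, 5% CO2.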
Pf growth 48h = Primary qHTS for delayed death inhibitors of the malarial parasite plastid, 48 hour incubation. P. falciparum luciferase growth in erythrocytes, 48 h. 5.9% of 310,000 active. AID 504832, 2011. Potency, µM (series often up to 28.7 µM), for inactives: at the highest dose activity change, negative = inhibition, usual class: inhibitors; also: potency is read from the fitted curve at half-maximal effect; % is scaled to controls: 0 for no effect and ±100 for the full control effect
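Parasite viability was followed by luminescence of a genomically integrated firefly luciferase. Cultures held 0.1% parasitemia at 2% hematocrit (final), incubated under 5% CO2 at 37 C.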
AMA1 RON2 block = qHTS for Inhibitors of AMA1-RON; Towards Development of Antimalarial Drug Lead: Primary Screen; Plasmodium falciparum AMA1 (3D7) - RON2 peptide interaction; AlphaScreen AMA1-biotinylated RON2 peptide binding; Potency, µM (top dose mostly 58.2 µM), for inactives: at the top dose activity change, negative = inhibition, actives largely listed as inhibitors; 0.2% of 360,000 active;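 also: potency is read from the fitted curve at half-maximal effect; 0% = vehicle wells and -100% = peptide control; nearly all actives have a fitted effect of over 45% in size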
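AMA1 (3D7) with his tag at 25 nM final met compounds first, then biotinylated RON2 peptide at 25 nM; detection used donor plus acceptor beads, 10 µg/mL apiece, read by AlphaScreen after 30 min at room temperature.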
CHX counter = Cycloheximide Counterscreen for Small Molecule Inhibitors of Shiga Toxin; cell reporter, cycloheximide protein synthesis inhibition counterscreen; 12% of 300,000 active; max response, %; AID 2314, 2010; in the data active = max response mostly above about 13%, no sharp cut-off; inactive = mostly below about 14%; also: read at 38.3 µM for the half of the compounds with a filed dose; 0% is about no effect
* = called active by the depositor; ? = inconclusive; . = no result shown; [ ] = another dose, or the depositor's remark. Unless noted, calls follow the shape of the dose curve; as a rule, active = well fitted curve in the direction sought with a large enough effect; inconclusive = small, poorly fitted or top-dose-only effect, or another doubt; inactive = no such curve, though single readings can be large; an effect the other way counts as inactive or inconclusive.

SMILES	Shiga toxin inh	HCV inh	Pf growth 96h	Pf growth 48h	AMA1 RON2 block	CHX counter
CCNC(=O)CSC1=N/C(=C\c2ccc(O)c(OCC)c2)C(=O)N1c1ccc(OC(F)F)cc1	-35.3	-20.1%	-3.5%	?	-3.9%	3.6
O=C(Nc1c(-c2ccc3c(c2)OCO3)[nH][nH]c1=O)c1cccc(C(F)(F)F)c1	.	.	.	.	11.0%	.
O=C(NCc1cccnc1)c1cc(C2CCCN(S(=O)(=O)c3cccs3)C2)on1 (centres undefined)	.	.	.	.	3.0%	.
O=C(CSc1nc2ccccc2s1)Nc1nccs1	11.4	14.8%	99.9%	14.4%	0.6%	15.2
CC1(C(=O)Nc2ccc3[nH]ncc3c2)CCN1C(=O)CCc1ccccc1 (centres undefined)	.	.	.	.	1.0%	.
O=C(NCCc1csc(-c2cccnc2)n1)c1c(F)cccc1F	-12.2	11.2µM*	-1.2%	-19.4%	3.1%	3.7
O=[N+]([O-])c1c(N2CCN(CCO)CC2)nc2ccccn12	4.1	-1.8%	2.2%	-5.5%	-4.8%	-0.7
Nc1ccc2nc(C3CCCCC3)[nH]c2c1	94.5	3.4%	23.4%	43.6%	-14.8%	13.3*
CCc1nc2ccc(C(=O)NCCOc3ccc(OC)cc3)cn2c1N(C)Cc1nccn1C	.	.	.	.	-5.6%	.
CC1=C(C(=O)Nc2ccccc2C)C(c2cccnc2)n2nc(CCCO)nc2N1 (centres undefined)	-11.3	8.3%	.	3.7%	-3.1%	-2.0
CC(=O)N1CCc2cc(Br)cc(S(=O)(=O)N3CCCCC3)c21	-5.6	-0.5%	?	2.62µM*	-15.9%	1.1
C[n+]1ccc(/C=C/c2ccc(Br)cc2)cc1	2.8	?	1.31µM*	0.329µM*	-17.2%	3.7
CCOC(=O)Cc1csc(NS(=O)(=O)c2ccc(Cl)cc2)n1	-9.2	37.7%	8.28µM*	?	5.0%	-2.4
CCC(=O)N1CCN(c2ccccc2NC(=O)COc2ccccc2Cl)CC1	-16.9	2.5%	.	?	-7.5%	-1.1
CSc1nsc(SCC(=O)Nc2ccccn2)n1	41.7*	2.8%	29.6%	59.6%	2.9%	23.1*
COc1ccc(CCN2CC(C(=O)N3CCC(O)(c4ccccc4)CC3)CCC2=O)cc1 (centres undefined)	-26.5	11.3%	16.0%	-10.9%	-2.1%	-1.1
COc1cc2sc3ccc(C#CC4(O)CCCCC4)cc3c(=O)c2cc1OC	.	?	.	.	-0.9%	.
O=[N+]([O-])c1cc(O)c2ncccc2c1	29.9	0.562µM*	?	?	-22.5%	22.4*
CCC(NC(=S)NC1CCCCC1)c1ccccc1 (centres undefined)	-8.4	.	?	?	.	-2.1
Cc1ccc(SC2=C(Sc3ccc(C)cc3)C(=O)c3ccccc3C2=O)cc1	36.7*	?	0.738µM*	0.415µM*	?	28.4*
N#Cc1cn(-c2ccccc2)nc1-c1ccccc1	25.2	?	-8.3%	89.6%	10.6%	21.4*
O=C(NCc1ccccc1)C1CCCN1S(=O)(=O)c1cccc2cccnc12 (centres undefined)	-5.1	4.4%	4.65µM*	-6.1%	1.8%	-2.3
CCOC(=O)c1cccc(NC(=O)CSc2nnc(C)n2CC2CCCO2)c1 (centres undefined)	-6.1	-4.3%	37.3%	-6.9%	1.6%	-4.5
N#Cc1nc(Cc2ccccc2)oc1N1CCCC1	35.0*	24.0%	-15.0%[5.75 µM]	-6.9%	3.5%	26.4*
O=C(O)CC(NNC(=O)c1ccccc1)C(=O)Nc1cccc([N+](=O)[O-])c1 (centres undefined)	72.1*	15.3%	13.0%	14.6%	90.1%	23.4*
SMILES	Shiga toxin inh	HCV inh	Pf growth 96h	Pf growth 48h	AMA1 RON2 block	CHX counter
CCCCCCCCN1C(=O)[C@H](CC(=O)N2CCN(C(=O)C3CC3)CC2)C[C@@]2(C(=O)OC)CC(C)(C)CC=C12	.	.	.	.	-5.1%	.
Cc1ccc(-c2csc(=Nc3cccnc3)n2CCCn2ccnc2)cc1C	-18.2	?	3.7µM*	10.4µM*	0.6%[2.32 µM]	-2.6
CCOC(=O)C1=C[C@@H](C2CCCCC2)N(S(=O)(=O)c2ccc([N+](=O)[O-])cc2)[C@H]1c1ccccc1	.	.	.	.	-26.5%	.
O=C(CSC1=N/C(=C/c2ccco2)C(=O)N1c1ccc(OC(F)F)cc1)NC1CCS(=O)(=O)C1 (centres undefined)	24.0*	8.4%	-11.2%	2.8%	-6.2%	17.1
O=C1C=C(O)c2c(O)cc(O)c(O)c2C1=O	.	?	.	.	1µM*	.
CC(C(=O)Nc1ccc(Cl)cc1Cl)N1C(=O)NC2(CCCCCCC2)C1=O (centres undefined)	.	?	-4.2%	?	-9.1%	.
Cc1ccccc1C(=O)NC(=S)Nc1ccccc1N1CCCC1	8.3	?	10.8%	?	0.0%	-3.2
CSc1nsc(/C=C/Nc2ccc(C)c(C)c2)c1C#N	45.1*	?	?	?	8.7%	27.8
O=S(=O)(c1ccc(Br)c2nsnc12)N1CCOCC1	-17.7	-26.1%	9.28µM*	-17.4%	2.5%	-5.1
CCOC(=O)N/N=C\c1ccc(-c2cc(Cl)ccc2Cl)o1	-3.2	-9.4%	22.0%	5.22µM*	?	-4.3
C/C(=N\NC(=O)c1ccco1)c1cc2ccccc2o1	95.4*	-4.7%	-25.5%	80.4%	7.2%	57.7*
COc1ccc(NC(=O)CC(c2ccco2)C(C)C)cc1 (centres undefined)	5.6	9.9%	-13.4%	?	-2.8%	20.6*
O=C(CSc1nnc2c(n1)[nH]c1ccccc12)OCc1ccccc1	-6.9	21.5%	?	14.7µM*	0.9%	-2.4
CCCc1nnc(NC(=O)C2CCN(C(=O)C3CC(=O)N(c4ccc(C)cc4)C3)CC2)s1 (centres undefined)	-8.3	-1.5%	23.5%	?	-3.1%	-1.6
COc1cccc(OC)c1OCC(O)CN1CCN(c2ccccc2F)CC1 (centres undefined)	-4.2	1.5%	4.65µM*	-11.6%	8.9%	-3.2
COc1cc(OC)cc(-c2noc([C@@H]3O[C@H](CO)[C@@H](O)[C@H]3O)n2)c1	.	.	.	.	-0.9%	.

Screening results as filed in PubChem.
